Structures can show the parent of a compound that is named as a salt.
Columns and labels:
Experiment in all cases: Euclidean distance of Cell Painting phenotypic profile (signed KS, 77 features) to DMSO centroid (dimensionless distance); 5 or 10 uM (library dependent); higher = stronger phenotypic change vs DMSO (phenoactivity)
Conditions in all cases: 48 h
[1] = tested on: 786-O
Procedure, shortened: (§1)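 Phenoactivity is computed as Euclidean distance to the median vehicle profile. The profiles, drawn from 77 Harmony features scored as signed Kolmogorov-Smirnov statistics versus same-plate vehicle wells, were corrected for plate position, correlation-weighted and replicate-averaged at the top dose. Stained cells were imaged confocally at 20X (9 fields/well) after 48 h with library compounds at 10 or 5 uM, 0.1% DMSO final, in five cancer lines and a healthy fibroblast line.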

[2] = tested on: A549
Procedure, shortened: as §1

[3] = tested on: DU145
Procedure, shortened: as §1

[4] = tested on: FB
Procedure, shortened: as §1

[5] = tested on: HEPG2
Procedure, shortened: as §1

[6] = tested on: OVCAR4
Procedure, shortened: as §1

Compound | Euclidean distance [1] | Euclidean distance [2] | Euclidean distance [3] | Euclidean distance [4] | Euclidean distance [5] | Euclidean distance [6]
Cc1ccccc1-c1cc(N2CCN(C)CC2)ncc1N(C)C(=O)C(C)(C)c1cc(C(F)(F)F)cc(C(F)(F)F)c1 [Netupitant] | 1.35 | 0.761 | 0.595 | 0.999 | 1.23 | 1.4
CO[C@@]1(NC(=O)Cc2cccs2)C(=O)N2C(C(=O)O)=C(COC(N)=O)CS[C@@H]21 [Cefoxitin sodium] | 1.26 | 0.874 | 1.51 | 1.02 | 0.857 | 0.983
CN(C)CCc1c[nH]c2ccc(CS(=O)(=O)N3CCCC3)cc12 [Almotriptan Malate] | 1.05 | 0.798 | 0.545 | 1.14 | 1.78 | 1.51
Cn1cnc2c1c(=O)[nH]c(=O)n2C [Theobromine] | 0.718 | 0.658 | 0.727 | 0.792 | 1.77 | 0.9
CCC(=O)O[C@@H]1CC(=O)O[C@H](C)C/C=C/C=C/[C@H](O)[C@H](C)C[C@H](CC=O)[C@H](O[C@@H]2O[C@H](C)[C@@H](O[C@H]3C[C@@](C)(O)[C@@H](OC(=O)CC)[C@H](C)O3)[C@H](N(C)C)[C@H]2O)[C@H]1OC [Midecamycin] | 0.98 | 1.59 | 0.874 | 1.31 | 1.08 | 1.07
Cc1cc(Nc2ccc(NC(=O)c3ccc(Nc4ccnc5ccccc45)cc3)cc2)nc(N)n1 | 1.66 | 3.02 | 1.42 | 5.18 | 0.532 | 3.29
O=C(c1ccc(C(=O)N2CCC(N3CCCC3)CC2)c(Nc2ccccc2)c1)N1CCC(N2CCCC2)CC1 | 0.8 | 1.05 | 0.703 | 0.904 | 0.536 | 0.678
COc1cc(C(=O)NC2CCCNC2)cc(OC)c1OC (stereo unspecified) [Troxipide] | 1.15 | 1.12 | 1.81 | 0.842 | 1.83 | 1.43
Cc1c(Cl)cccc1Nc1ncccc1C(=O)O [Clonixin] | 0.846 | 1.1 | 1.6 | 1.11 | 0.606 | 0.98
CC(=C(CCO)SSCC1CCCO1)N(C=O)Cc1cnc(C)nc1N (stereo in doubt) [Fursultiamine] | 1.19 | 0.749 | 0.785 | 1.06 | 0.579 | 1.17
NC(=O)Nc1sc(-c2ccc(F)cc2)cc1C(N)=O | 1.85 | 1.8 | 2.12 | 3.25 | 0.991 | 1
CN1CCN(c2cccc(Nc3nc4c(-c5ccc(S(C)(=O)=O)cc5)cccn4n3)c2)CC1 | 1.38 | 1.14 | 1.07 | 1.26 | 0.565 | 1.25
CC1(C)CCC2=C(O1)c1ccccc1C(=O)C2=O [Beta-Lapachone] | 3.88 | 5.17 | 7.8 | 4.08 | 4.33 | 5.57
CC(C)(C)NC(=O)[C@@H]1CN(Cc2cccnc2)CCN1C[C@@H](O)C[C@@H](Cc1ccccc1)C(=O)N[C@H]1c2ccccc2C[C@H]1O [Indinavir Sulfate] | 0.896 | 0.551 | 0.801 | 0.953 | 0.739 | 1.27
CCNC(=O)[C@@H]1CCCN1C(=O)[C@H](CCCN=C(N)N)NC(=O)[C@H](CC(C)C)NC(=O)[C@@H](C)NC(=O)[C@H](Cc1ccc(O)cc1)NC(=O)[C@H](CO)NC(=O)[C@H](Cc1c[nH]c2ccccc12)NC(=O)[C@H](Cc1cnc[nH]1)NC(=O)[C@@H]1CCC(=O)N1 [Alarelin Acetate] | 0.728 | 1.38 | 0.974 | 2.05 | 1.87 | 1.24
CO[C@H]1O[C@@H]2O[C@@]3(C)CC[C@H]4[C@H](C)CC[C@@H]([C@H]1C)[C@@]24OO3 [Artemether] | 1.43 | 1.11 | 0.712 | 1.28 | 0.672 | 1.26
Oc1ccc(OC2CCCCO2)cc1 (stereo unspecified) [Deoxyarbutin] | 1.11 | 0.699 | 1.16 | 1.24 | 1.02 | 1.45
CC(=O)OCC(=O)[C@@]12N=C(C)O[C@@H]1C[C@H]1[C@@H]3CCC4=CC(=O)C=C[C@]4(C)[C@H]3[C@@H](O)C[C@@]12C [Deflazacort] | 1.27 | 1.84 | 2.48 | 2.04 | 1.58 | 1.7
Cc1c(N)c(=O)n(-c2ccccc2)n1C [4-Aminoantipyrine] | 1.29 | 0.968 | 1.5 | 0.907 | 0.845 | 1.32
N#CCCCSC(=N)N [Kevetrin hydrochloride] | 1.5 | 0.842 | 1.04 | 0.849 | 0.473 | 0.902
CC(=O)O[C@@H]1CC[C@@]2(C)[C@@H](CC[C@]3(C)[C@@H]2C(=O)C=C2[C@@H]4[C@@H](C)[C@H](C)CC[C@]4(C)CC[C@]23C)[C@@]1(C)C(=O)O | 0.752 | 0.999 | 1.02 | 0.939 | 0.732 | 0.773

Source: the supplement of paper PMC10127200
